PubChem BioAssay (NCI)
This is part of a sample that, as a whole, favours compounds with a hit. Of some 79,000 tested, about 15% had one in any assay. A number with no mark means an inactive call. Active and inactive are the calls of the source. Cut-off read from the data, not from the text of the source: active = growth inhibition above about 70%; inactive = the rest.

Tests used:
[1] = NCI Yeast Anticancer Drug Screen. Data for the rad50 strain (AID 155);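 note: 0% = growth of vehicle-only cultures of the same strain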; details: S. cerevisiae rad50 strain growth inhibition, stronger effect = higher value
Procedure, shortened: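 Cells are treated with compound, grown, and their growth is then scored against vehicle-only cultures of the same repair-deficient yeast strain.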

[2] = NCI Yeast Anticancer Drug Screen. Data for the mec2-1 strain (AID 157); details: S. cerevisiae mec2-1 strain, stronger effect = higher value
Procedure, shortened: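 Yeast mec2-1 mutant treated with compound. Readout: growth inhibition vs vehicle controls.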

[3] = NCI Yeast Anticancer Drug Screen. Data for the sgs1 mgt1 strain (AID 161);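 note: 0% = growth of cultures given vehicle only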; details: S. cerevisiae sgs1 mgt1 strain, stronger effect = higher value
Procedure, shortened: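 Inhibition of yeast growth, normalised to vehicle-treated controls, is reported for a strain bearing genetic alterations in DNA damage repair.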

[4] = NCI Yeast Anticancer Drug Screen. Data for the cln2 rad14 strain (AID 165);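 note: 0% = growth equal to vehicle treated cultures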; details: S. cerevisiae cln2 rad14 strain, stronger effect = higher value
Procedure, shortened: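 cln2 rad14 yeast strain; compound exposure; growth inhibition read vs vehicle controls.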

[5] = NCI Yeast Anticancer Drug Screen. Data for the bub3 strain (AID 167); details: S. cerevisiae bub3 mutant strain, stronger effect = higher value
Procedure, shortened: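 Part of a panel of yeast mutants defective in DNA damage repair or cell cycle regulation. Each strain is grown with compound, and inhibition is calculated relative to solvent-treated cultures.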

[6] = NCI Yeast Anticancer Drug Screen. Data for the mlh1 rad18 strain (AID 175); details: S. cerevisiae mlh1 rad18 strain growth inhibition, stronger effect = higher value
Procedure, shortened: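 Yeast w/ defined DNA-repair lesions; compound exposure; growth vs vehicle controls → % inhibition.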

[7] = at 5.0 µM (retest, dose inferred, filed as 0.5)
[8] = at 50.0 µM (retest, dose inferred, filed as 5.0)

SMILES | growth inhibition [1, 7] | growth inhibition [1, 8] | growth inhibition ([1]; at 50.0 µM) | growth inhibition [2, 7] | growth inhibition [2, 8] | growth inhibition ([2]; at 50.0 µM) | growth inhibition [3, 7] | growth inhibition [3, 8] | growth inhibition ([3]; at 50.0 µM) | growth inhibition [4, 7] | growth inhibition [4, 8] | growth inhibition ([4]; at 50.0 µM) | growth inhibition [5, 7] | growth inhibition [5, 8] | growth inhibition ([5]; at 50.0 µM) | growth inhibition [6, 7] | growth inhibition [6, 8] | growth inhibition ([6]; at 50.0 µM)
Cc1cc2c(cc1Cl)Sc1nnc(C)n1S2(=O)=O | 18% | 81% (active) | 74.8% (active) | 14% | 59% | 71% (active) | 3% | 34% | 62.2% | 17% | 34% | 48.8% | -12% | 85% (active) | 84.3% (active) | 9% | 75% (active) | 75.6% (active)
COC(=O)c1cc(=O)n(-c2ccccc2OC)c(SC)n1 | 2% | 83% (active) | 89.5% (active) | -1% | 73% (active) | 89% (active) | 8% | 87% (active) | 92.5% (active) | -8% | 67% | 49.4% | -5% | 58% | 94.8% (active) | -2% | 79% (active) | 98.1% (active)
N#CSCCSC#N | 5% | 95% (active) | 76% (active) | -1% | 93% (active) | 82.5% (active) | 4% | 91% (active) | 87.2% (active) | 6% | 86% (active) | 40.3% | 9% | 96% (active) | 81.8% (active) | 3% | 95% (active) | 83.7% (active)
Cc1nc(N)sc1N=Nc1cccc(Cl)c1Cl | -5% | 39% | 71.5% (active) | -8% | 56% | 50.4% | 3% | 70% (active) | 66.2% | 0% | 4% | 53.8% | -2% | 23% | 75.8% (active) | 21% | 79% (active) | 84.2% (active)
CC1=C(/C=C/C(C)=N/NC(N)=S)C(C)(C)CCC1 | 24% | 87% (active) | 84.5% (active) | 5% | 88% (active) | 80.5% (active) | 22% | 88% (active) | 65.8% | 15% | 85% (active) | 76.9% (active) | 16% | 86% (active) | 80.1% (active) | 6% | 89% (active) | 85% (active)
CCN(CC)C(=O)C1(OC(C)=O)CCCCC1 | 0% | 0% | -2.4% | -21% | -1% | -5.65% | 0% | -2% | 9.9% | 3% | 0% | 36.8% | -6% | -2% | 2.1% | 1% | 0% | -80.8%
COC(=O)c1[nH]c(=O)c(C#N)c(C(=O)OC)c1C(=O)c1ccc(Cl)c(Cl)c1 | -19% | 90% (active) | 97% (active) | -18% | 55% | 73% (active) | 23% | 72% (active) | 95.4% (active) | 3% | 61% | 46.1% | -22% | 90% (active) | 79.5% (active) | -12% | 90% (active) | 93.9% (active)
O=C1/C(=C/O)CCc2c1ccc1ccccc21 | 15% | 98% (active) | 98.4% (active) | 9% | 99% (active) | 99% (active) | -9% | 98% (active) | 99.1% (active) | 6% | 99% (active) | 97.7% (active) | 10% | 98% (active) | 98.9% (active) | 17% | 98% (active) | 96.2% (active)
COCCN1C(=O)C2c3[nH]c4ccccc4c3C3CCC(C(C)(C)C)CC3C2C1=O (stereo not given) | -2% | 98% (active) | 93.8% (active) | -1% | 98% (active) | 96% (active) | -7% | 98% (active) | 88.7% (active) | -21% | 96% (active) | 95.6% (active) | -4% | 94% (active) | 94.2% (active) | 4% | 98% (active) | 94.5% (active)
Nc1ccc(-c2nc3ccccc3s2)cc1Br | 33% | 74% (active) | 8% | 24% | 77% (active) | 18.8% | 31% | 97% (active) | 21.1% | 27% | 63% | 10.8% | 28% | 96% (active) | 52% | 34% | 88% (active) | 55.9%
